Inconclusive results are not listed. Calls of active or inactive are those of the source. Unless noted, calls come from the whole dose curve; as a rule, active = well fitted curve in the direction sought with a large enough effect in the repeat runs; inconclusive = weak or mixed curves; inactive = no such curve, though single readings can be large; an effect the other way counts as inactive or inconclusive.
Key:
[1] = target: Aryl hydrocarbon receptor (Homo sapiens) (UniProt P35869); assay: qHTS assay to identify small molecule that activate the aryl hydrocarbon receptor (AhR) signaling pathway (AID 743085); conditions: HepG2 AhR-luc (HG2L7.5c1), luciferase, 24 h; series mostly up to 70.3 µM;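 note: HG2L7.5c1 human HepG2 liver cells with stably integrated DRE-driven firefly reporter; nearly all actives have a fitted effect of over 15% in size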
Chain of Aryl hydrocarbon receptor (Homo sapiens) (P35869 whole entry, looked up): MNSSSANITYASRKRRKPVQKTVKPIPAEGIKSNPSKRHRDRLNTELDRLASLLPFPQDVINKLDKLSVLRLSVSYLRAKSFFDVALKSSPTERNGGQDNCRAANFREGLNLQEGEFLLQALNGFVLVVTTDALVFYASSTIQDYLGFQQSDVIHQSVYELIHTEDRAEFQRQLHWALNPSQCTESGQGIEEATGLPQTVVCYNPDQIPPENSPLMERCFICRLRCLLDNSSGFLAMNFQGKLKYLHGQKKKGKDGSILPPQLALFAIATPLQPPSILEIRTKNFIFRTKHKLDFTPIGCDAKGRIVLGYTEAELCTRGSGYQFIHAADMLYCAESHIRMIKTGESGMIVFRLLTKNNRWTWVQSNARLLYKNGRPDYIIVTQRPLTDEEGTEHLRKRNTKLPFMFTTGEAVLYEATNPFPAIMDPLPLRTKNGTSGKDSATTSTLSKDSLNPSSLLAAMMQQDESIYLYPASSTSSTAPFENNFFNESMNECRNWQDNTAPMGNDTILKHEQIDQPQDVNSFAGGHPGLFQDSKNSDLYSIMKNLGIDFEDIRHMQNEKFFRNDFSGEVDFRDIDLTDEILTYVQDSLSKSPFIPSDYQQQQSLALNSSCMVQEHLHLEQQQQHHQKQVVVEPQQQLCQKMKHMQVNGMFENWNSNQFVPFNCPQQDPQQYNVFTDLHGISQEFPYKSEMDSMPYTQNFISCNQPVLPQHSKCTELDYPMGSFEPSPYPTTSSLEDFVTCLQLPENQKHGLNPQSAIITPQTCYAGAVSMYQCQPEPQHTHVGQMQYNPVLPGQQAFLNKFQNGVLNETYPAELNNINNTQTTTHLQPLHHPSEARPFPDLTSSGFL
In short: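 24 h compound exposure, 37C, HepG2-derived HG2L7.5c1 cells with DRE-responsive luciferase. Readouts: fluorescence viability, then luminescence at room temperature after 30 min.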

[2] = qHTS assay to identify small molecule that activate the aryl hydrocarbon receptor (AhR) signaling pathway - cell viability counter screen (AID 743086); conditions: HepG2-AhR-luc viability, CellTiter-Fluor, 24 h; series mostly up to 70.3 µM;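 note: HepG2 liver cells carrying the AhR DRE luciferase reporter; nearly all actives have a fitted effect of over 45% in size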
In short: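 Cytotoxicity counter screen: CellTiter-Fluor signal (30 min, 37 C) in 4000 HepG2 cells/well carrying the DRE-luciferase reporter, following 24 h compound exposure at 37 C.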

[3] = target: Peroxisome proliferator-activated receptor gamma (Homo sapiens) (UniProt P37231); assay: qHTS assay to identify small molecule agonists of the peroxisome proliferator-activated receptor gamma (PPARg) signaling pathway (AID 743094; active = well fitted activation curve with a large enough effect in the signal ratio in the repeat runs, not every such curve was filed as active; the % refers to the signal ratio); conditions: HEK293H PPARg-UAS-bla, beta-lactamase FRET ratio, 17 h; series mostly up to 57 µM
Chain of Peroxisome proliferator-activated receptor gamma (Homo sapiens) (P37231 whole entry, looked up): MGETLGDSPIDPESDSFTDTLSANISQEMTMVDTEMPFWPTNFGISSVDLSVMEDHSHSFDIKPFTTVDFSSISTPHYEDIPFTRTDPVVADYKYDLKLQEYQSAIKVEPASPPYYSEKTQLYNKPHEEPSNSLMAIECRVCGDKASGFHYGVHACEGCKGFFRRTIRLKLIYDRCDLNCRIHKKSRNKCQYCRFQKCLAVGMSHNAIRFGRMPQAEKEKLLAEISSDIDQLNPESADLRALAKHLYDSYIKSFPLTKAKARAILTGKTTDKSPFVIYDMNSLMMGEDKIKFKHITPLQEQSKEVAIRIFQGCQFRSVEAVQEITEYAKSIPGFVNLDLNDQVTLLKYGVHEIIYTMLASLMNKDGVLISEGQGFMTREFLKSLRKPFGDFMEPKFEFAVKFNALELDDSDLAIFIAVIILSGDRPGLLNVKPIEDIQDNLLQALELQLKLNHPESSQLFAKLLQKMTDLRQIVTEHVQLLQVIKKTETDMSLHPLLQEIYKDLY
In short: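 GeneBLAzer PPARg UAS-bla HEK293H cells carrying a stably integrated beta-lactamase reporter were pre-incubated 5 h at 37C, then exposed to compounds in DMSO for 17 h at 37C; LiveBLAzer B/G FRET substrate was added for 1 h at room temperature and fluorescence read.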

[4] = target: Peroxisome proliferator-activated receptor gamma (Homo sapiens) (UniProt P37231); assay: qHTS assay to identify small molecule antagonists of the peroxisome proliferator-activated receptor gamma (PPARg) signaling pathway (AID 743191; calls by dose curve; note: nearly all actives have a fitted effect of over 30% in size); conditions: HEK293H PPARg-UAS-bla, beta-lactamase ratio, antagonist, 17 h; series mostly up to 62.6 µM
In short: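 Beta-lactamase reporter under UAS control in HEK293H PPARg-bla cells; compound treatment 17 h at 37C. Read-out: fluorescence intensity after 1 h room-temperature incubation with LiveBLAzer B/G FRET substrate.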

[5] = qHTS assay to identify small molecule antagonists of the peroxisome proliferator-activated receptor gamma (PPARg) signaling pathway - cell viability counter screen (AID 743194); conditions: PPARg-bla HEK293H viability, CellTiter-Glo luminescence, 17 h, co-treated with 50 nM rosiglitazone; series mostly up to 62.6 µM; note: nearly all actives have a fitted effect of over 55% in size
In short: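 Viability was measured as CellTiter-Glo luminescence in GeneBLAzer PPARg UAS-bla HEK293H cells. These cells had been exposed 17 h at 37 C to compounds together with rosiglitazone at 50 nM final, with the beta-lactamase readout taken in the same wells.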

[6] = qHTS assay for small molecule agonists of the antioxidant response element (ARE) signaling pathway (AID 743202; active = well fitted activation curve with a large enough effect in the signal ratio in the repeat runs, not every such curve was filed as active; the % refers to the signal ratio); conditions: HepG2 ARE-bla reporter, beta-lactamase FRET, 16 h; series mostly up to 73.3 µM
In short: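 Quantitative high-throughput format in HepG2 cells bearing an integrated ARE-beta-lactamase reporter. Compound exposure lasted 16 h at 37 C, and fluorescence was read 2 h after adding LiveBLAzer B/G substrate at room temperature.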

[7] = qHTS assay for small molecule agonists of the antioxidant response element (ARE) signaling pathway - cell viability counter screen (AID 743203; calls by dose curve; note: nearly all actives have a fitted effect of over 55% in size); conditions: ARE-bla HepG2 viability, CellTiter-Glo luminescence, 16 h; series mostly up to 73.3 µM
In short: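 CellSensor ARE-bla HepG2 cells, 2,000 per well, rested 5 hrs at 37C/5% CO2, then exposed to compound in DMSO for 16 hrs; viability read as CellTiter-Glo luminescence after 30 min at room temperature, in the reporter wells.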

[8] = qHTS assay for small molecule activators of the heat shock response signaling pathway - cell viability counter screen (AID 743209); conditions: HSE-bla HeLa viability, CellTiter-Glo luminescence, 5 h; series mostly up to 62.6 µM; note: nearly all actives have a fitted effect of over 50% in size
In short: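 CellSensor HSE-bla HeLa cells, plated overnight at 37 C/5% CO2, were exposed to compounds in DMSO for 5 h at 37 C. Viability was then read in the same wells by CellTiter-Glo luminescence after 30 min at room temperature.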

[9] = qHTS assay for small molecule activators of the heat shock response signaling pathway (AID 743210; active = well fitted activation curve with a large enough effect in the signal ratio in the repeat runs, with a control signal flat, not every such curve was filed as active; the % refers to the signal ratio;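 note: HeLa cells with beta-lactamase reporter driven by heat shock elements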); conditions: HeLa HSE-bla reporter, beta-lactamase ratio, 5 h; series mostly up to 62.6 µM
In short: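 HeLa HSE-bla cells, overnight plating; cpd in DMSO 5 h, 37 C; LiveBLAzer B/G FRET substrate 2.5 h RT; fluorescence intensity read.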

[10] = qHTS assay to identify small molecule agonists of the peroxisome proliferator-activated receptor delta (PPARd) signaling pathway - cell viability counter screen (AID 743211); conditions: PPARd-bla HEK293H viability, CellTiter-Glo luminescence, 17 h; series mostly up to 62.6 µM; note: nearly all actives have a fitted effect of over 55% in size
In short: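 Luminescent ATP viability assay (CellTiter-Glo, 30 min RT) in UAS-bla HEK293H cells carrying the PPAR delta reporter construct, 3000 cells/well, after a 17 h compound treatment at 37 C.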

[11] = target: Peroxisome proliferator-activated receptor delta (Homo sapiens) (UniProt Q03181); assay: qHTS assay to identify small molecule agonists of the peroxisome proliferator-activated receptor delta (PPARd) signaling pathway (AID 743212; calls by dose curve); conditions: HEK293H PPARd-UAS-bla, beta-lactamase FRET ratio, 17 h; series mostly up to 62.6 µM
Chain of Peroxisome proliferator-activated receptor delta (Homo sapiens) (Q03181 whole entry, looked up): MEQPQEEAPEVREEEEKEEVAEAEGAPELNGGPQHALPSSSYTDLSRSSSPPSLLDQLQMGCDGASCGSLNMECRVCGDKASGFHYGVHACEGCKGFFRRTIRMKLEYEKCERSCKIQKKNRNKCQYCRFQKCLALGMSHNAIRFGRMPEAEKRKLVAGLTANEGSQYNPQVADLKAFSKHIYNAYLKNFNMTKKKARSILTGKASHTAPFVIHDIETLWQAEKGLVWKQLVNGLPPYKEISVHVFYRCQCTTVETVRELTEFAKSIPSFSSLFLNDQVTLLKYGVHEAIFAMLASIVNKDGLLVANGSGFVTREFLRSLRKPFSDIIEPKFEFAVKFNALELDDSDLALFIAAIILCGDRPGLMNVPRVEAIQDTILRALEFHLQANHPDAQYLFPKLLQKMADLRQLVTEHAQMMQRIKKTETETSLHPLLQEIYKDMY
In short: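 HEK293H PPARd-bla cells; 5 h preincubation 37 C/5% CO2; compound (DMSO) 37 C; LiveBLAzer B/G FRET substrate 2 h RT; fluorescence intensity.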

[12] = qHTS assay to identify small molecule antagonists of the peroxisome proliferator-activated receptor delta (PPARd) signaling pathway - cell viability counter screen (AID 743213); conditions: PPARd-bla HEK293H viability, CellTiter-Glo luminescence, 17 h; series mostly up to 62 µM; note: nearly all actives have a fitted effect of over 50% in size
In short: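 Same-well viability: cells pre-incubated 5 h, dosed with compound plus 300 nM L165041, kept 17 h at 37 C, FRET substrate 2 h RT, then CellTiter-Glo 30 min RT and luminescence.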

[13] = qHTS assay to identify small molecule agonists of the farnesoid-X-receptor (FXR) signaling pathway - cell viability counter screen (AID 743218); conditions: FXR-bla HEK293T viability, CellTiter-Glo luminescence, 16 h; series mostly up to 62.6 µM; note: nearly all actives have a fitted effect of over 45% in size
In short: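 FXR-UAS-bla HEK 293T cells, plated 5 h at 37 C, were exposed to compounds for 16 h at 37 C. CellTiter-Glo was then added to the same wells as the bla readout; luminescence read after 30 min at room temperature.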

[14] = qHTS assay to identify small molecule antagonists of the farnesoid-X-receptor (FXR) signaling pathway - cell viability counter screen (AID 743221; active = well fitted cell-killing curve with a large enough effect in the repeat runs, not every such curve was filed as active; note: nearly all actives have a fitted effect of over 50% in size); conditions: FXR-bla HEK293T viability, CellTiter-Glo luminescence, 16 h; series mostly up to 62.6 µM
In short: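 In GeneBLAzer FXR-UAS-bla HEK 293T cells stimulated with 50 uM chenodeoxycholic acid (final), compounds acted for 16 h at 37 C. Viability was assessed afterwards by CellTiter-Glo luminescence.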

[15] = target: Vitamin D3 receptor (Homo sapiens) (UniProt P11473); assay: qHTS assay to identify small molecule agonists of the vitamin D receptor (VDR) signaling pathway (AID 743222; calls by dose curve); conditions: HEK293T VDR-UAS-bla, beta-lactamase FRET ratio, 16 h; series mostly up to 63.5 µM
Chain of Vitamin D3 receptor (Homo sapiens) (P11473 whole entry, looked up): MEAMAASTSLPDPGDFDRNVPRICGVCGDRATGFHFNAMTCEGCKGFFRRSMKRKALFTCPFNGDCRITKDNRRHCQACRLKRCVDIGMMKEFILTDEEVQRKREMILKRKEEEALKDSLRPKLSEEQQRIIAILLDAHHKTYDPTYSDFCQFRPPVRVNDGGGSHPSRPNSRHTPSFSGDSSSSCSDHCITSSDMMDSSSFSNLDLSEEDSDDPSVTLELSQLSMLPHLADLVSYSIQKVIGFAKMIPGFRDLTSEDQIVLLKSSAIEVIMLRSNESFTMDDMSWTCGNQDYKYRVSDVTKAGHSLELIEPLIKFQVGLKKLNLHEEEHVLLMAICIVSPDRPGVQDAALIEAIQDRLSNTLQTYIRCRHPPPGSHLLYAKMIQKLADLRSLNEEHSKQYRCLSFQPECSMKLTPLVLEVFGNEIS
In short: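 VDR-bla cells were plated 4 h at 37C/5% CO2, then exposed to compounds in DMSO for 16 h. After LiveBLAzer B/G FRET substrate addition and 2 h at room temperature, beta-lactamase reporter fluorescence was read.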

[16] = target: Vitamin D3 receptor (Homo sapiens) (UniProt P11473); assay: qHTS assay to identify small molecule antagonists of the vitamin D receptor (VDR) signaling pathway (AID 743223; active = well fitted inhibition curve with a large enough effect in the signal ratio in the repeat runs, not every such curve was filed as active; the % refers to the signal ratio); conditions: VDR-UAS-bla HEK293T, beta-lactamase FRET ratio, 16 h; series mostly up to 61 µM
In short: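 Agonist 1alpha,25-dihydroxyvitamin D3 (3 nM in well) was added with each compound to VDR-bla cells preincubated 4 h. Cells stood 16 h at 37C, then FRET substrate 2 h at room temperature; fluorescence intensity recorded.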

[17] = qHTS assay to identify small molecule agonists of the vitamin D receptor (VDR) signaling pathway - cell viability counter screen (AID 743224); conditions: VDR-bla HEK293T viability, CellTiter-Glo luminescence, 16 h; series mostly up to 62.6 µM; note: nearly all actives have a fitted effect of over 50% in size
In short: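 VDR-bla cells were preincubated 4 h at 37C/5% CO2, then exposed to compounds for 16 h. After the 2 h room-temperature bla FRET read, CellTiter-Glo was added to the same wells and luminescence read after 30 min.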

[18] = qHTS assay to identify small molecule antagonists of the vitamin D receptor (VDR) signaling pathway - cell viability counter screen (AID 743225); conditions: VDR-bla HEK293T viability, CellTiter-Glo luminescence, 16 h; series mostly up to 61 µM; note: nearly all actives have a fitted effect of over 50% in size
In short: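 Luminescent cell viability (CellTiter-Glo) in VDR-bla HEK 293T cells after 16 h compound exposure at 37C in the presence of 3 nM final 1-alpha,25-dihydroxy vitamin D3.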

[19] = target: Bile acid receptor (Homo sapiens) (UniProt Q96RI1); assay: qHTS assay to identify small molecule antagonists of the farnesoid-X-receptor (FXR) signaling pathway (AID 743217; active = well fitted inhibition curve with a large enough effect in the signal ratio in the repeat runs, not every such curve was filed as active; the % refers to the signal ratio); conditions: HEK293T FXR-UAS-bla, beta-lactamase ratio, CDCA-stimulated, 16 h; series mostly up to 62.6 µM
Chain of Bile acid receptor (Homo sapiens) (Q96RI1 whole entry, looked up): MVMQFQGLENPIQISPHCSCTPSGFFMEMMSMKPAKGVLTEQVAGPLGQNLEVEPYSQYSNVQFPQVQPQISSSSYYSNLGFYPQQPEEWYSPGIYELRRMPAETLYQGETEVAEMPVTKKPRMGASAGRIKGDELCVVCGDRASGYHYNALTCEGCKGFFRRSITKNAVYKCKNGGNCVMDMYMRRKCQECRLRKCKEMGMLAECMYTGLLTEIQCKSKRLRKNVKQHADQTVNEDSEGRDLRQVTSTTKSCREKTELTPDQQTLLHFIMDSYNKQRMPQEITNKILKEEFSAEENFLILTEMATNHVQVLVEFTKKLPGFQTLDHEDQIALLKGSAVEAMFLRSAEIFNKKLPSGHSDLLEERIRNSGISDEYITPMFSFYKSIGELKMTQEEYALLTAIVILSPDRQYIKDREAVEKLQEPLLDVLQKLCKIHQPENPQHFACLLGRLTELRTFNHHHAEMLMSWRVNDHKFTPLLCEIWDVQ
In short: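 FXR-UAS-bla HEK 293T cells pre-incubated 5 h at 37 °C, then exposed to compounds with chenodeoxycholic acid (50 uM final) for 16 h at 37 °C. Beta-lactamase reporter read by LiveBLAzer B/G FRET substrate fluorescence after 2 h at room temperature.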

[20] = target: Bile acid receptor (Homo sapiens) (UniProt Q96RI1); assay: qHTS assay to identify small molecule agonists of the farnesoid-X-receptor (FXR) signaling pathway (AID 743220; active = well fitted activation curve with a large enough effect in the signal ratio in the repeat runs, not every such curve was filed as active; the % refers to the signal ratio); conditions: HEK293T FXR-UAS-bla, beta-lactamase FRET ratio, 16 h; series mostly up to 62.6 µM
In short: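 Beta-lactamase reporter under UAS control in GeneBLAzer FXR HEK 293T cells (5000/well) measured with LiveBLAzer FRET substrate after 2 h at room temperature. Compound exposure lasted 16 h at 37C.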

Measured: Potency

CS(=O)(=O)OCCCCOS(C)(=O)=O
not listed: [19] | [20]
inactive: all other assays above

CNNCc1ccc(C(=O)NC(C)C)cc1
not listed: [3] | [4] | [11] | [19] | [20]
inactive: all other assays above

CC(=O)C(=O)O
not listed: [13] | [19] | [20]
inactive: all other assays above

O=C1O[C@H]([C@@H](O)CO)C(O)=C1O
not listed: [9] | [11] | [13] | [15] | [16] | [19] | [20]
inactive: all other assays above

COc1ccc(CN(CCN(C)C)c2ccccn2)cc1
not listed: [3] | [4] | [15] | [16] | [19] | [20]
inactive: all other assays above

NC(=O)c1cccnc1
not listed: [13]
inactive: all other assays above

Cc1ncc([N+](=O)[O-])n1CCO
not listed: [13] | [15] | [16] | [19] | [20]
inactive: all other assays above

— PubChem BioAssay (Tox21)
